# Data from PubChem BioAssay AID2642 (Johns Hopkins Ion Channel Center, 2010).
# Screen size: about 310,000 compounds; about 3,900 (1.3%) were called active.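 How the source made its calls: active means compounds whose thallium flux B-score, printed positive for inhibition, exceeds three library SD while starting fluorescence stays within three; inactive means the rest.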 Only a selection was taken, and actives are over-represented in it overall.
# Biological target: Potassium voltage-gated channel subfamily KQT member 1 (Homo sapiens) (UniProt P51787)
# Sequence (P51787 whole entry, looked up): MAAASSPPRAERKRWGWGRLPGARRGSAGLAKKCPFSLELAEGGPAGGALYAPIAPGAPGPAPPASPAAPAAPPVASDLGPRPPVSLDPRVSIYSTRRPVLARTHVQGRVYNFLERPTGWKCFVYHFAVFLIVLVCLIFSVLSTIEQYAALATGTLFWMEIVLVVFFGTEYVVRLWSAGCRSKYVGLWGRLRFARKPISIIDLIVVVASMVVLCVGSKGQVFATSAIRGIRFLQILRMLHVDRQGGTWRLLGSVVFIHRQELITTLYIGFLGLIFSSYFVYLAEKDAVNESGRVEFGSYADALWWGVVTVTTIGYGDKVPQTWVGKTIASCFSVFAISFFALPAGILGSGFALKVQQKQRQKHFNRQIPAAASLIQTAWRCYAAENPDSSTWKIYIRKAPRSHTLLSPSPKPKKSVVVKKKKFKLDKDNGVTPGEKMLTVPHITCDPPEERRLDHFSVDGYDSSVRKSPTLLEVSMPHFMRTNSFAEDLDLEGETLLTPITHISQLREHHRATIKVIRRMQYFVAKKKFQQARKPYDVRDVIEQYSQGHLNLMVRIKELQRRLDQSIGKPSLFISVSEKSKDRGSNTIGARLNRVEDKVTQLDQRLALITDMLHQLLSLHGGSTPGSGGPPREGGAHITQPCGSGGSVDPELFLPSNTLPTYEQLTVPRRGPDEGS
# Assay: KCNQ1 potassium current blockers – cell-based, thallium flux, high-throughput, primary screen (AID 2642);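 further: channel opened by potassium depolarization with thallium stimulus after 20 min compound exposure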
# Settings: CHO-K1 KCNQ1, FluxOR thallium flux fluorescence, at 10 µM; active compounds read high
row,Compound,B-score
1,CSc1ccccc1NC(=O)c1cnc2sc(C)cn2c1=O,inactive
2,C=CCSc1nsc(NC(=O)Nc2cccc(C(C)=O)c2)n1,12 (active)
3,O=C(Nc1ccc(N2CCOCC2)nc1)c1c(F)cccc1F,inactive
4,COc1ccc(C)cc1NC(=O)Nc1ccccc1SC,inactive
5,COc1ccc(NC(=O)c2sc3nc(C)nc(N4CCN(c5ccccn5)CC4)c3c2C)c(OC)c1,inactive
6,COc1cc(S(=O)(=O)N2CCOCC2)ccc1NC(=O)COc1ccc(N(C)S(=O)(=O)c2ccc(C)cc2)cc1,13 (active)
7,O=C(NCCN1CCOCC1)c1ccc2c(c1)N(Cc1ccc(Cl)cc1)CCS2,inactive
8,NS(=O)(=O)c1cc(C(=O)NCCOc2ccccc2)c(Cl)cc1Cl,inactive
9,COc1cccc(NC(=O)CN(C)C(C)C(=O)Nc2ccc(C#N)cc2)c1 (stereo not drawn),inactive
10,CN(Cc1ccc(F)cc1Cl)S(=O)(=O)c1cccs1,inactive
11,Clc1ccc2nc(CSc3ccccc3)cn2c1,inactive
12,CSc1ccccc1C(=O)NCc1ccccc1,inactive
13,Cn1nc(-c2ccccc2)c(CO)c1Sc1ccccc1,inactive
14,O=C(CSc1ccc(-c2cccs2)nn1)Nc1ccccc1F,inactive
15,CC(=O)N1c2ccc(S(=O)(=O)N3CCCC(C(=O)Nc4cccc(Cl)c4)C3)cc2CC1C (stereo not drawn),inactive
16,O=C(Nc1ccccc1N1CCN(C(=O)c2ccccc2)CC1)c1ccco1,inactive
17,CC1Cc2ccccc2N1C(=O)c1cc2sccc2n1Cc1ccccc1 (stereo not drawn),6 (active)
18,CCCCN(C)CCNC(=O)C1CCCN(S(=O)(=O)c2cccc3nsnc23)C1 (stereo not drawn),inactive
19,C/C(N)=C(/C#N)C(=O)COC(=O)c1cc(-c2ccc(C)cc2)nc2ccccc12,inactive
20,CC1CCCC(N2CCN(C(=O)c3ccc(F)cc3)CC2)C1 (stereo not drawn),inactive
21,CCCCCCCCn1c2c(c(=N)c3c1CCC3)CCCC2,10 (active)
22,CC(=O)NCc1ccc(S(=O)(=O)NC2CCN(Cc3ccccc3)CC2)cc1,inactive

row,Compound,B-score
1,COC(=O)c1ccc(NC(=O)c2cc(Cl)ccc2OC)cc1,inactive
2,Cc1nc(N2CCN(c3ccccn3)CC2)c2c(C)c(C(=O)Nc3ccc(F)c(Cl)c3)sc2n1,13 (active)
3,Cc1ccc(NC(=O)Nc2cccnc2)cc1,inactive
4,O=C(Nc1ccc(Cl)c(Cl)c1)N1CC=C(c2ccccc2)CC1,11 (active)
5,O=C(Nc1cccc(Cl)c1)Nc1ccccc1NS(=O)(=O)c1cccs1,14 (active)
6,Cc1cccc[n+]1CC(=O)c1ccccc1,inactive
7,COc1ccc(-c2oc3ncnc(NCCCO)c3c2-c2ccc(OC)cc2)cc1,inactive
8,O=C(Nc1cccc([N+](=O)[O-])c1)N1CCc2ccccc2C1,7 (active)
9,CSCCC(NS(=O)(=O)/C=C/c1ccccc1)C(=O)N1CCC(C)CC1 (stereo not drawn),inactive
10,COc1ccc(Nc2ncnc3ccc(Br)cc23)c(OC)c1,inactive
11,Cc1cc(C)c(NC(=O)C[N+](C)(C)CC(O)COc2cccc3ccccc23)c(C)c1 (stereo not drawn),inactive
12,CCC(C)NC(=O)CN(C1CCCCC1)S(C)(=O)=O (stereo not drawn),inactive
13,CCOc1cc(C2C(C(=O)OC(C)C)=C(C)NC3=C2C(=O)CCC3)cc([N+](=O)[O-])c1O (stereo not drawn),inactive
14,Cc1c(OC(C)C(=O)NCC2CCC(C(=O)O)CC2)ccc2c1oc(=O)c1ccccc12 (stereo not drawn),inactive
15,FC(F)(F)c1cc(-c2ccco2)nc(NCc2ccc(Cl)cc2)n1,11 (active)
16,CCS(=O)(=O)C1=NSC2=NC(=O)/C(=C\c3cc(C)n(-c4cccc(OC)c4)c3C)C(=N)N21,8 (active)
17,CCOC(=O)N1CCN(C(=O)C2CCN(c3ncnc4c3sc3cccc(F)c34)CC2)CC1,6 (active)
18,CCOc1ccc(CC(=O)NC2CCN(Cc3ccccc3)CC2)cc1,inactive
19,FC(F)(F)c1cc(-c2cccs2)nc(NCc2ccco2)n1,inactive
20,COc1ccc(NC(=O)CSc2nncc(=O)n2N)cc1OC,inactive
21,OC(COc1cccc2ccccc12)CN1CCN(c2ccccn2)CC1 (stereo not drawn),inactive
22,Cc1cccc(N2CCN(C(c3ccccc3)c3nnnn3CC3CCCO3)CC2)c1C (stereo not drawn),6 (active)

row,Compound,B-score
1,Cc1nn(CC(=O)NCC2CCCO2)c(=O)c2cc3ccccc3n12 (stereo not drawn),inactive
2,COc1ccc(-c2csc3ncnc(N4CCN(S(=O)(=O)c5cccc(F)c5)CC4)c23)cc1,6 (active)
3,O=C(CCNC(=O)c1ccc(Br)cc1)NCCCc1ccccc1,inactive
4,CCc1ccc(OCC(=O)NCC(c2ccc(Cl)cc2)N2CCCCC2)cc1 (stereo not drawn),inactive
5,COc1ccc(S(=O)(=O)NCC(=O)NCc2cc(=O)n(C)c(=O)n2C)cc1F,inactive
6,O=C(O)CCCn1c(=O)c2cccn2c2ccc(F)cc21,inactive
7,Cc1cc(C)cc(N(CC(=O)NCC2CCCO2)S(=O)(=O)c2c(C)noc2C)c1 (stereo not drawn),inactive
8,COc1cc(OC)cc(C(=O)NC(=S)N2CCN(c3ccc(C(F)(F)F)cc3[N+](=O)[O-])CC2)c1,inactive
9,Cc1cccc(CN2CCC(n3nccc3NC(=O)c3ccccc3C)CC2)n1,inactive
10,O=C(Cc1cccc2ccccc12)NNC(=O)Nc1ccc(Cl)cc1,6 (active)
11,CCCC(C)C(=O)Nc1ccc(NC(C)=O)cc1 (stereo not drawn),inactive
12,COc1ccccc1N(C)S(=O)(=O)c1ccc(Cl)c(C(=O)N2CCC(C(N)=O)CC2)c1,inactive
13,COc1ccc(S(=O)(=O)/N=C2\C=C(NS(=O)(=O)c3ccccc3)C(=O)c3ccccc32)cc1,6 (active)
14,O=C(NCc1ccccc1Cl)C1CCN(S(=O)(=O)c2cccc3nonc23)CC1,inactive
15,O=C(CSc1nnc(SCc2ccc(F)cc2)s1)Nc1ccc(C(=O)O)cc1,inactive
16,COc1ccc(-n2c(C)cc(C(=O)COC(=O)c3cc(OC)c(OC)cc3NC(=O)c3cccs3)c2C)cc1,inactive
17,CC(C)c1ccc(NC(=O)NC2CCCCC2)cc1,inactive
18,Cc1cc(C(F)(F)F)nn1-c1nc(-c2ccco2)cc(C(F)(F)F)n1,inactive
19,COc1cccc(OCC(O)CNC(=O)c2oc3c(C)c(C)ccc3c2C)c1 (stereo not drawn),inactive
20,CC(=O)N1CCC(C(=O)Nc2nc(-c3ccccc3)ns2)CC1,inactive
21,O=C1C2C3C=CC(C4CC34)C2C(=O)N1c1nccs1 (stereo not drawn),inactive
22,Cc1cc(C=O)c(C)n1-c1ccc(NC2CCCCC2)c([N+](=O)[O-])c1,14 (active)

row,Compound,B-score
1,O=C(Nc1nc(-c2ccco2)c(-c2ccco2)s1)c1ccco1,inactive
2,Cc1ccc2c(c1)N(CCCC(=O)NCc1cccnc1)C(=O)CO2,inactive
3,c1ccc2c(NC3C4CC5CC(C4)CC3C5)nc(N3CCOCC3)nc2c1 (stereo not drawn),inactive
4,Cc1ccc(NC(=S)NC(NC(=O)Cc2cccc3ccccc23)C(Cl)(Cl)Cl)cc1 (stereo not drawn),inactive
5,Cc1cc2nc3c(=O)n(Cc4ccccc4)c(=O)[nH]c3nc2cc1N,8 (active)
6,CCCCn1c(SCc2ncc(-c3ccccc3)o2)nc2cc(S(N)(=O)=O)ccc21,inactive
7,Cc1c(Br)c([N+](=O)[O-])nn1C(C)C(=O)Nc1nccs1 (stereo not drawn),inactive
8,Cc1cnc(C(=O)OCC(=O)NCCCc2ccccc2)cn1,inactive
9,CC(C)(C)Oc1ncc(Br)c(OC(C)(C)C)n1,inactive
10,COc1ccc(S(=O)(=O)N2CCN(C)CC2)c(C)c1,inactive
11,OCC1(Cc2ccccc2C(F)(F)F)CCN(Cc2cccc3cnccc23)CC1,inactive
12,O=c1cc(O)nc(SCc2ccccc2Cl)[nH]1,inactive
13,COc1ccc(-c2nc3ccccc3c(=O)n2CCc2ccc(O)cc2)cc1,inactive
14,Cc1cccc(NC(=O)NC(=S)NC(=O)c2ccccc2)c1,inactive
15,O=C(c1ccc2c(c1)N(Cc1ccc(F)cc1)C(=O)c1ccccc1S2(=O)=O)N1CCN(c2ccccn2)CC1,inactive
16,Cc1cc(C)c(NC(=S)N2CCCC2C(=O)O)c(C)c1 (stereo not drawn),inactive
17,COc1ccc(CCNC(=O)C(=O)NCC2OCCN2S(=O)(=O)c2ccc(OC)c(C)c2)cc1 (stereo not drawn),inactive
18,C/C(N)=C(/C#N)C(=O)COC(=O)C1CCN(C(=O)c2ccc(Cl)cc2)CC1,inactive
19,CCOC(=O)C1CCN(c2ncnc3c2oc2ccc(Br)cc23)CC1,9 (active)
20,COc1ccc2c(c1)c(=O)c(C(=O)c1ccc(Cl)cc1)cn2CC(=O)Nc1ccc(F)cc1,inactive
21,Cc1cc(OCC(=O)N2CCN(c3ncccn3)CC2)ccc1Cl,inactive
22,Cc1cc(Cl)ccc1OCCCC(=O)Nc1cccc(-n2cnnn2)c1,inactive

row,Compound,B-score
1,O=C(NNC(=S)NC(=O)c1cn(-c2ccccc2)nc1-c1ccccc1)c1ccncc1,6 (active)
2,Cc1cccc(-n2cc(CN3CCN(C(=O)c4ncn[nH]4)CC3)c(-c3cccc(F)c3)n2)c1,10 (active)
3,C[n+]1ccc(/C=C/c2c[nH]c3ccccc23)cc1,13 (active)
4,CCOc1cccc(=O)c2c(C)n(CC3CCCO3)c(C)c12 (stereo not drawn),inactive
5,O=C1c2ccccc2C(=O)c2c1cccc2N1CCN(Cc2ccccc2)CC1,6 (active)
6,COc1ccc(-c2nn(-c3ccccc3)cc2C(=O)Nc2nc(CC(C)=O)ns2)cc1,inactive
7,O=C1NC(=Nc2ccc(Cl)cc2)SC1Cc1cccc(Cl)c1Cl (stereo not drawn),inactive
8,Cc1ccccc1C(=O)NCC(c1ccco1)N1CCc2ccccc21 (stereo not drawn),inactive
9,O=C1c2ccccc2C(=O)c2c1cccc2N1CCN(CCO)CC1,inactive
10,COc1cccc(C2CC(c3ccccc3)=NN2S(=O)(=O)c2ccccc2)c1OC (stereo not drawn),inactive
11,O=C(Nc1cccc(S(=O)(=O)Nc2ccc(Cl)cc2)c1)c1ccc2c(c1)OCCO2,inactive
12,O=c1onc(-c2c(F)cccc2F)n1-c1ccccc1Cl,inactive
13,CCOC(=O)c1ccc2c(c1)nc(C)n2CC,inactive
14,Cc1cc(C)n(-c2nnc(C)n2NC(=O)c2cccc(Cl)c2)n1,inactive
15,Cc1ccc(S(=O)(=O)N2CCN(C)CC2)cc1,inactive
16,CCC(C)[C@@H](C(=O)N1CCNCC1)n1cc(CCCCN)nn1 (stereo partly drawn),inactive
17,Cc1nc(C(=O)N2CCCC(C(=O)c3ccc(Cl)cc3)C2)cs1 (stereo not drawn),inactive
18,COc1ccc(/C(=N\O)c2nccc3cc(OC)c(OC)cc23)cc1OC,inactive
19,O=C(NCc1ccccc1Cl)C1CCN(S(=O)(=O)N2CCOCC2)CC1,inactive
20,O=C(c1cc(COc2ccc(F)c(F)c2)on1)N1CCOCC1,inactive
